Assay outcomes as filed in PubChem BioAssay.
MITF TRPM1 inh = inhibitors of MITF-driven TRPM1 promoter in melanoma cells. inhibition, % at 12.5 µM. SK-MEL-5 TRPM1 promoter luciferase, 24 h. 330,000 tested, 0.83% active;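 active = mean inhibition across replicates of 60% or more, whatever share of single replicates reaches that level; inconclusive = some that reach 60%, reason not given; inactive = mean inhibition across replicates below 60%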
MITF act = increases MITF-driven TRPM1 promoter luciferase signal. SK-MEL-5 TRPM1-promoter luciferase, 24 h; % of positive control, neutral wells = 0. activation, % at 12.5 µM. 300,000 tested, 0.75% active. AID 588334;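 active = mean activation of at least 80% with every replicate also reaching 80%; inconclusive = mean reaches 80% but some replicate falls short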;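 note: 0% = neutral control wells and 100% = parthenolide positive control wells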
LMP1 NFkB inh = inhibitors of Epstein-Barr LMP1-induced NF-kappaB reporter | LMP1-induced NF-kappaB luciferase reporter cells, luminescence | inhibition, % at 12.5 µM | 350,000 tested, 0.69% active; in the data active = inhibition above about 41%; inconclusive = no clear call, values can overlap the other calls;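 note: 0% = neutral control wells and 100% = reference inhibitor control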
TWEAK-Fn14 inh = inhibitors of TWEAK-Fn14 interaction signaling; 360,000 tested, 2% active; inhibition, % at 10 µM; TWEAK-stimulated Fn14 reporter cells, luciferase luminescence, 8 h; AID 1159606; in the data active = inhibition above about 50%
LGR2 inh = Drosophila LGR2 receptor signaling inhibition. 380,000 tested, 0.35% active. HEK293 LGR2, CRE-luciferase, bursicon-stimulated, 4 h. inhibition, % at 9.99 µM;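 active = drop in luminescence signal, shown as inhibition above about 50% in the replicate tests, limit read from the data, passing the limit was not always enough; inconclusive = probably only some replicates passing the limit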;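 note: agonist challenge used bursicon conditioned medium at about half maximal strength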
TROY NFkB inh = TROY signaling inhibition; Q293 LMP1-TROYcd NF-kB luciferase reporter, 4 h; inhibition, % at 10 µM; 360,000 tested, 0.98% active; AID 1347056;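 active = compounds whose plate-normalised and pattern-corrected inhibition of the luciferase reporter signal at the single screening dose is 50% or more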
Numbers without * were called inactive. This is a sample that favours compounds with a hit; in the whole collection about 3% have one here.

Results for C[C@H]1CN([C@@H](C)CO)C(=O)Cc2cc(NC(=O)Nc3ccccc3)ccc2O[C@@H]1CN(C)C(=O)Nc1ccc(F)cc1 ?
LGR2 inh: -6

How did COc1ccc2c3c(n(C)c2c1)[C@H](CO)N(S(C)(=O)=O)CC31CN(C(=O)C2CCC2)C1 do in these assays?
LGR2 inh: -2

What do the screens show for `CCOC(=O)C(C)On1c(-c2ccccc2)nc2ccc([N+](=O)[O-])cc21` (stereo not given)?
MITF TRPM1 inh: -102; MITF act: 99*; LMP1 NFkB inh: -17; TWEAK-Fn14 inh: -34; TROY NFkB inh: -57

What do the screens show for `Nc1nc2ccccc2n1/N=C/c1ccc2c(c1)OCO2`?
TWEAK-Fn14 inh: -19; LGR2 inh: -59; TROY NFkB inh: -60

What do the screens show for `COc1ccc(CN(C)C[C@H]2Oc3ccc(NC(=O)CCC(F)(F)F)cc3CC(=O)N([C@H](C)CO)C[C@@H]2C)cc1`?
LGR2 inh: 8

Results for Cc1noc(C)c1NC(=O)Nc1ccc2c(c1)C(=O)N([C@H](C)CO)C[C@@H](C)[C@H](CN(C)S(C)(=O)=O)OCCCC[C@@H](C)O2 ?
LGR2 inh: 10

Results for Cc1nn(-c2ccccc2)c(Cl)c1C(=O)NCCCCNC(=O)c1c(C)nn(-c2ccccc2)c1Cl ?
MITF TRPM1 inh: 6; MITF act: -2; LMP1 NFkB inh: 61*; TWEAK-Fn14 inh: 7; TROY NFkB inh: 10

What do the screens show for `Cc1ccc(N2CCN(C3=NC(=O)/C(=C\c4cn[nH]c4-c4ccccc4)S3)CC2)cc1`?
MITF TRPM1 inh: 9; MITF act: -11; LMP1 NFkB inh: 69*; TWEAK-Fn14 inh: -2; LGR2 inh: 20; TROY NFkB inh: 10

How did C/C=C/c1ccc2c(c1)O[C@H](CN(C)Cc1cccc(F)c1)[C@H](C)CN([C@@H](C)CO)S2(=O)=O do in these assays?
LGR2 inh: 16

How did CC(=O)Nc1ccc(NC2=Nc3ccccc3N3C2=Nc2c(c(C)nn2-c2ccccc2)C3c2ccccc2)cc1 (stereo not given) do in these assays?
MITF TRPM1 inh: 79*; MITF act: -79; LMP1 NFkB inh: inconclusive; TWEAK-Fn14 inh: 96*; LGR2 inh: 2; TROY NFkB inh: 27

What do the screens show for `Nc1ccc(N=Nc2ccccc2)c2ccccc12`?
MITF TRPM1 inh: 9; MITF act: -5; LMP1 NFkB inh: 9; TWEAK-Fn14 inh: -5; LGR2 inh: -6; TROY NFkB inh: -14

What do the screens show for `Cc1ccccc1C(=O)O/N=C(\N)Cc1cccs1`?
MITF TRPM1 inh: -85; MITF act: 94*; LMP1 NFkB inh: -50; TWEAK-Fn14 inh: -6; LGR2 inh: -33; TROY NFkB inh: -10

Results for Cc1ccccc1S(=O)(=O)N1CC[C@@H]2[C@H](CO)Nc3ccc(C#Cc4ccccc4)cc3[C@@H]21 ?
LGR2 inh: 14

How did C[C@H]1CN([C@@H](C)CO)S(=O)(=O)c2ccc(-c3ccncc3)cc2O[C@H]1CN(C)C(=O)CC1CC1 do in these assays?
LGR2 inh: 0

How did COc1ccc(CC(=O)Nc2ccc(-c3nnc(-c4ccccc4)o3)cc2)cc1OC do in these assays?
MITF TRPM1 inh: -20; MITF act: 20; LMP1 NFkB inh: -10; TWEAK-Fn14 inh: -1; LGR2 inh: 2; TROY NFkB inh: -29

What do the screens show for `CCOC(=O)c1ccc(N2C(=O)C=CC2=O)cc1`?
MITF TRPM1 inh: 41; LMP1 NFkB inh: 67*; TWEAK-Fn14 inh: 1; TROY NFkB inh: 0

Results for O=C(COc1ccccc1[N+](=O)[O-])Nc1ccc(N2CCN(C(=O)c3cccs3)CC2)cc1 ?
MITF TRPM1 inh: 48; MITF act: -47; LMP1 NFkB inh: 7; TWEAK-Fn14 inh: 72*; LGR2 inh: 75*; TROY NFkB inh: 76*

How did COc1cccc(C(=O)Nc2cc(OC)ccc2NC(=O)c2ccco2)c1 do in these assays?
MITF TRPM1 inh: 8; MITF act: -8; LMP1 NFkB inh: -5; TWEAK-Fn14 inh: 56*; LGR2 inh: -11; TROY NFkB inh: -26

How did Cn1nc([N+](=O)[O-])nc1Oc1ccccc1F do in these assays?
MITF TRPM1 inh: 4; MITF act: -5; LMP1 NFkB inh: 12; TWEAK-Fn14 inh: 6; LGR2 inh: -1; TROY NFkB inh: 7

What do the screens show for `Cc1ccc(S(=O)(=O)N2C[C@H](O)COC[C@@H]3O[C@H](CC(=O)NCC4CCCCC4)CC[C@H]32)cc1`?
LGR2 inh: 7

How did Clc1ccc(N=C2SCC3CCCCN23)cc1 (stereo not given) do in these assays?
MITF TRPM1 inh: -97; MITF act: 97*; LMP1 NFkB inh: -32; TWEAK-Fn14 inh: -12; LGR2 inh: -65; TROY NFkB inh: -28

Results for CC1(C)CC(=O)C(CC2=C(O)CC(C)(C)CC2=O)C(=O)C1 ?
MITF TRPM1 inh: 6; LMP1 NFkB inh: -16; TWEAK-Fn14 inh: -4; TROY NFkB inh: -16

What do the screens show for `C[C@H](CO)N1C[C@H](C)[C@@H](CN(C)C(=O)CN(C)C)Oc2cc(C#Cc3cccnc3)ccc2S1(=O)=O`?
LGR2 inh: -1

How did Nc1cccc(-c2nc3ccccc3[nH]2)c1 do in these assays?
MITF TRPM1 inh: -56; MITF act: 61; LMP1 NFkB inh: -10; TWEAK-Fn14 inh: 2; LGR2 inh: -44; TROY NFkB inh: -36

How did CCOC(=O)c1cnc(SCC(=O)c2ccc(C)cc2)nc1N do in these assays?
MITF TRPM1 inh: 0; MITF act: 1; LMP1 NFkB inh: 3; TWEAK-Fn14 inh: 19

What do the screens show for `C[C@@H]1CN([C@@H](C)CO)C(=O)c2cc(NC(=O)c3ccncc3)ccc2O[C@@H](C)CCCCO[C@H]1CN(C)C(=O)C1CCCCC1`?
LGR2 inh: 12

What do the screens show for `O=C(O)c1ccc(S(=O)(=O)N2CCCc3ccccc32)cc1`?
MITF TRPM1 inh: 14; MITF act: -14; LMP1 NFkB inh: -6; TWEAK-Fn14 inh: 16; LGR2 inh: 22; TROY NFkB inh: -1

Results for CN(C)c1ccc(/C=N\NC(=O)c2csnn2)cc1 ?
MITF TRPM1 inh: -22; MITF act: 13; LMP1 NFkB inh: -3; TWEAK-Fn14 inh: 71*; TROY NFkB inh: 19

How did N#Cc1ccsc1NC(=O)CSc1ncnc2ccccc12 do in these assays?
MITF TRPM1 inh: 13; MITF act: -11; LMP1 NFkB inh: 7; TWEAK-Fn14 inh: 1; TROY NFkB inh: 56*

What do the screens show for `CNS(=O)(=O)c1cccc(C(=O)OCC(=O)c2ccc3c(c2)OCCO3)c1`?
MITF TRPM1 inh: 5; MITF act: -1; LMP1 NFkB inh: 43*; TWEAK-Fn14 inh: 11; LGR2 inh: 13; TROY NFkB inh: -24
